About 83,000 compounds went through this panel and 20% of them were active in at least one assay; those are over-represented in the sample as a whole.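 A percent growth of 40 corresponds to 60% growth inhibition; 0 means no net growth; -100 means all cells died. Active threshold: below 10.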 Activity calls are given as the source filed them.
Tests used:
Assay in all cases: NCI-60 one-dose screen, 48 h (100 = growth as untreated, 0 = no growth, -100 = all killed)
Conditions in all cases: 10 µM unless noted
[1] = test system: NCI-H23 lung
[2] = test system: NCI-H226 lung
[3] = test system: NCI-H322M lung
[4] = test system: HOP-62 NSCLC
[5] = test system: NCI-H460 lung
[6] = test system: HOP-92 NSCLC
[7] = test system: NCI-H522 lung
[8] = test system: A549/ATCC NSCLC
[9] = test system: 786-0 renal
[10] = test system: COLO 205 colon
[11] = test system: DU-145 prostate
[12] = test system: MALME-3M melanoma
[13] = test system: MDA-MB-231 breast
[14] = test system: RXF 393 renal
[15] = test system: SF-268 CNS
[16] = test system: SF-295 CNS
[17] = test system: SF-539 CNS
[18] = test system: UACC-257 melanoma
[19] = test system: M14 melanoma

Measured: growth

COc1ccc(/C=C/c2nc(Nc3ccc(S(=O)(=O)Nc4nc(C)cc(C)n4)cc3)c3ccccc3n2)cc1
inactive: [1] 78.1% | [2] 68.9% | [3] 29% | [4] 75.6% | [5] 63% | [6] 66.4% | [7] 68.5% | [8] 42.2% | [9] 78.8% | [10] 59.8% | [11] 71.3% | [12] 89.6% | [13] 61.3% | [14] 94.3% | [15] 75.3% | [16] 63.8% | [17] 96.8% | [18] 78.6% | [19] 47.1%

COc1cc(C2=NN(C(C)=O)C(c3cc(OC)c(OC)c(OC)c3)C2)ccc1O (centres undefined)
active: [5] -6.58% | [7] -33.8% | [10] -17.2% | [11] -1.86% | [13] 4.4% | [14] -20.9% | [16] -55.6% | [17] -30.7% | [19] -28.3%
inactive: [1] 29.5% | [2] 38.5% | [3] 35.2% | [4] 32.8% | [6] 48.5% | [8] 21.7% | [9] 17.9% | [12] 49.4% | [15] 36.2% | [18] 60%

O=C(/C(=C\c1ccc([N+](=O)[O-])cc1)S(=O)Cc1ccc(F)cc1)c1ccc(F)cc1 (centres undefined)
inactive: [1] 46.7% | [2] 77.9% | [3] 79.9% | [4] 38.1% | [5] 30.9% | [6] 65.2% | [8] 79.9% | [11] 33.1% | [12] 18.5% | [13] 12.8% | [15] 31.5% | [16] 77.6% | [17] 39.4% | [18] 93.2% | [19] 38%
active: [7] -22.1% | [9] -43.9% | [10] 8.65% | [14] -67.8%

COc1ccc(/C=C/c2nc(Nc3ccc(Cl)cc3)c3ccccc3n2)cc1
inactive: [1] 73.1% | [2] 71.1% | [3] 44.3% | [4] 69% | [5] 18.2% | [6] 63.5% | [7] 69.3% | [8] 35% | [9] 36.9% | [10] 63.1% | [11] 50.2% | [12] 94.6% | [13] 38.2% | [14] 56.6% | [15] 54.3% | [16] 72.6% | [17] 90.9% | [18] 92.2% | [19] 34.3%

CC(=O)[C@@H]1CC[C@]2(CO)CC[C@]3(C)[C@H](CC[C@@H]4[C@@]5(C)CCCNC(C)(C)[C@@H]5CC[C@]43C)[C@@H]12
inactive: [1] 94.6% | [2] 107% | [3] 88.8% | [4] 111% | [5] 100% | [6] 88.7% | [7] 91.6% | [8] 112% | [9] 93.6% | [10] 106% | [11] 101% | [12] 92.9% | [13] 107% | [14] 104% | [15] 91.2% | [16] 105% | [17] 105% | [18] 123% | [19] 93.6%

Cc1nc2sccn2c1-c1cn2ccsc2n1
inactive: [1] 60.2% | [2] 84.3% | [3] 82.7% | [4] 90.7% | [5] 65.9% | [6] 69.6% | [7] 89.2% | [8] 98.9% | [9] 95.8% | [10] 87.2% | [11] 76.3% | [12] 77.7% | [13] 81.3% | [14] 77.5% | [15] 102% | [16] 89.9% | [17] 90.5% | [18] 91% | [19] 93.7%

Cn1cc(-c2nc(-c3c[nH]c4c(Cl)nccc34)cs2)c2cc(F)ccc21
inactive: [1] 104% | [2] 95.5% | [3] 102% | [4] 88.5% | [5] 98.3% | [6] 98.2% | [7] 90.2% | [8] 74.5% | [9] 94.7% | [10] 99.8% | [11] 97.4% | [12] 120% | [13] 100% | [14] 106% | [15] 114% | [16] 105% | [17] 107% | [18] 70.2% | [19] 99.9%

O=C1/C=C/[C@@H](O)[C@@H]2C[C@@H](O)C[C@H]2/C=C/CCC[C@H](CCc2cccc3ccccc23)O1
active: [1] -36% | [2] -62% | [7] -25.8% | [9] -44.7% | [10] -91.9% | [12] -17.7% | [13] -41.2% | [14] -30.9% | [16] 7.76% | [19] 5.14%
inactive: [3] 25.2% | [4] 21.8% | [5] 12.2% | [6] 46.5% | [8] 19.3% | [11] 19% | [15] 16.6% | [17] 21.7% | [18] 26.1%

CN1CCN(CCNc2nccc(-c3c(-c4cccc(O)c4)nc4sccn34)n2)S1(=O)=O
inactive: [1] 46.1% | [2] 100% | [3] 70.2% | [4] 79.3% | [5] 57.3% | [6] 49% | [7] 46.2% | [8] 88% | [9] 93.2% | [10] 17.6% | [11] 56.5% | [13] 24.3% | [14] 39.2% | [15] 85.6% | [16] 95.9% | [17] 79.9%
active: [12] -20% | [18] -10.6% | [19] -4.02%

COc1ccc(/C=C/c2nc(Nc3ccc(S(=O)(=O)NC(C)=O)cc3)c3ccccc3n2)cc1
inactive: [1] 85.9% | [2] 84% | [3] 38.6% | [4] 81.2% | [5] 64.7% | [6] 67.8% | [7] 76.3% | [8] 42% | [9] 83.6% | [10] 49.7% | [11] 69.5% | [12] 99.1% | [13] 72.4% | [14] 103% | [15] 85.3% | [16] 81.2% | [17] 97.3% | [18] 89.4% | [19] 45.5%

COCc1cnccc1NC1CCCCCC1
inactive: [1] 103% | [2] 95.7% | [3] 98.6% | [4] 99.9% | [5] 108% | [6] 91.2% | [7] 89.9% | [8] 96.3% | [9] 106% | [10] 121% | [11] 108% | [12] 105% | [13] 101% | [14] 100% | [15] 101% | [16] 101% | [17] 101% | [18] 99.5% | [19] 94.2%

OCc1cnc2ccccc2c1NC1CCCCCC1
inactive: [1] 77.4% | [2] 80.4% | [3] 89.3% | [4] 95.8% | [5] 93.1% | [6] 83.6% | [7] 61.7% | [8] 84.6% | [9] 101% | [10] 110% | [11] 97.7% | [12] 102% | [13] 81.3% | [14] 103% | [15] 101% | [16] 86.4% | [17] 102% | [18] 94.5% | [19] 91.4%

Cc1ncc(C(=O)Nc2ccc(CN3CCN(C)CC3)c(C(F)(F)F)c2)cc1C#Cc1cnc(N)cc1C#N
active: [2] -71% | [5] -77.6% | [7] -46.2% | [8] -89.5% | [9] -65.5% | [11] -96.1% | [12] -94.3% | [13] -81.4% | [14] -93.3% | [17] -98.4% | [18] -89.3% | [19] -75.1%
inactive: [1] 30.6% | [3] 28% | [4] 42.3% | [6] 17.3% | [10] 21.5% | [15] 22.9% | [16] 70%

O=C1c2cccc3c(-c4ccc5c(c4)ncn5C4CCCCC4)ccc(c23)C(=O)N1c1nc2ccccc2s1
inactive: [1] 86.4% | [2] 84.1% | [3] 91.7% | [4] 82% | [5] 94.8% | [6] 76% | [7] 78.2% | [8] 100% | [9] 93% | [10] 89.8% | [11] 105% | [12] 93% | [13] 74% | [14] 105% | [15] 94.1% | [16] 90.4% | [17] 95.7% | [18] 101% | [19] 93.8%

N#C/C(=C\c1cccc(C#N)c1)c1ccccc1
inactive: [1] 101% | [2] 105% | [3] 104% | [4] 92.9% | [5] 104% | [6] 120% | [7] 95.6% | [8] 88.8% | [9] 105% | [10] 104% | [11] 101% | [12] 98.9% | [13] 102% | [14] 108% | [15] 99% | [16] 99.5% | [17] 99.4% | [18] 99.2% | [19] 104%

COc1ccc(/C=C2\COc3ccc(-c4ccccc4)cc3C2=O)c(OC)c1
inactive: [1] 77.9% | [2] 86.6% | [3] 90.2% | [4] 120% | [5] 83.4% | [6] 109% | [7] 39.7% | [8] 90.9% | [9] 83.2% | [10] 124% | [11] 102% | [12] 91.6% | [13] 93% | [14] 83% | [15] 97.7% | [16] 190% | [17] 97.3% | [18] 82.8% | [19] 92.6%
